In the first experiment the target is CT47A1. The experiment can be described thus: pooled miR-30 sensor sort-seq; sequence = guide strand. As to conditions: shRNA.
On to TGCATCCTTCTCTTTTTCTTGT, for which the sensor-assay potency score (higher = more potent) was -0.624. The same measure, in the same setting: the value for TCTGCGTCTGGTTCCTCTGTGG was -0.289. As to TTCTCTATGAGGATGTGGTCGT, the sensor-assay potency score (higher = more potent) is 0.0532. The same measure, in the same setting: the value for TTCCTCGCCTGCAGCATCTTGG was -0.775. On the same count and under the same terms, the value for TGTTCTTTCTCTTCCTCGCCTG was 0.234; that for TATGAGGATGTGGTCGTTGTGA was -0.634; that for TTCTTCACCTTGTTTTCTGCAT was -0.231.

TTGTTTTCTGCATCCTTCTCTT registered a sensor-assay potency score (higher = more potent) of -0.0876. Sequence TTGTTCTTTCTCTTCCTCGCCT had a sensor-assay potency score (higher = more potent) of 0.277.

A further experiment concerns the target CTBP2. The experiment is described as above. The following applies: shRNA.
TTGCTTGCTGGTCTATTACTGA displayed a sensor-assay potency score (higher = more potent) of -0.788.

The sequence TTCGTTGAGATTGCAGTGCAAG gave a sensor-assay potency score (higher = more potent) of -1.27. The sequence TAGAGTCCGCTGTCTCTTCCAC displayed a sensor-assay potency score (higher = more potent) of -0.12.

For the sequence AATTTCTTAAGCTTTCTGGGAT, the sensor-assay potency score (higher = more potent) amounted to 0.0586. On the same count and under the same terms, the value for TTCGTTTAGAACCTTCTCGTGG was -0.189. The same measure, in the same setting: the value for AATCGCTGTCTCTTGACTTTGT was 0.0201; that for TTGTGAGTCACTGGGATGCCTC was -1.08. The same measure, in the same setting: the value for TGCTGGTCTATTACTGACCAAG was -1.63. With TTCTGTCCAATCGCTGTCTCTT, the sensor-assay potency score (higher = more potent) is -0.623.

With TACCTTCACAAATTCTGTCCAA, the sensor-assay potency score (higher = more potent) was -0.0172. As to TTGAGATTGCAGTGCAAGGAGA, the sensor-assay potency score (higher = more potent) is -0.597. On the same count and under the same terms, the value for TATCCGCACGATCACTCTCAGG was -1.62. Same read-out and setting: the value for TTATGTTCGTTGAGATTGCAGT was -0.485; that for ACAAATTCTGTCCAATCGCTGT was -0.83. The same measure, in the same setting: the value for TCGCTGTCTCTTGACTTTGTGC was -1.38; that for TAAAATATGACGCTGAATCCAA was -0.138; that for TCGTTTAGAACCTTCTCGTGGA was 0.661. Regarding TATGGTAAAGTCATTGATGAGG, the sensor-assay potency score (higher = more potent) was -1.17. On the same count and under the same terms, the value for TTTCCTGCGTCGACTGCGCGTC was -0.459. Still for that read-out and setting: the value for TTCGGGGCATCTTTCAACGGAC was -0.791; that for TAAGGCTTTCTCGTCCACCAGG was -0.686. In turn, TTGCTGGTCTATTACTGACCAA had a sensor-assay potency score (higher = more potent) of -0.982. The same measure, in the same setting: the value for TTGCAGTGCAAGGAGACGCAGT was -0.883.

The target of a further experiment is CTCFL. Described as above. The following applies: shRNA.
With TTATTTTCTAGTCTAATCTAGT, the sensor-assay potency score (higher = more potent) was -0.371. The same measure, in the same setting: the value for TATCCTGCAACTCCACAGCTTC was -1.14. Same read-out and setting: the value for TTTATGTTTCTTCTCACTCTGC was -0.0954; that for TAAAGGTGAACCTTGCTCCTAT was 0.214; that for TTGAGGAGCATTTCACACCTTA was 0.0619. With TTTCTTTGAAATATCCAGCTAC, the sensor-assay potency score (higher = more potent) stood at 0.55. Still for that read-out and setting: the value for TTAGAAGTTGCTTCTGTCGGAA was -0.207; that for TTGTATAAAAACATTTGTCTTT was -0.651.

(Values after the OligoGym collection.)
Further: reference of the scale not given here.
